Source: PubChem BioAssay (National Center for Advancing Translational Sciences (NCATS))
ELG1 repair inh: qHTS screen for small molecules that inhibit ELG1-dependent DNA repair in human embryonic kidney (HEK293T) cells expressing luciferase-tagged ELG1. HEK293T ELG1-luciferase reporter, luminescence, 16 h; DNA damage induced by 5-fluorouridine. Potency, µM (series often up to 46.1 µM), hits mostly inhibitors. 2.3% of 330,000 active. AID 504467, 2011; also: nearly all actives have a fitted effect of over 55% in size
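Reporter activity after DNA damage by 5-fluorouridine is monitored. Compound-treated cells incubate 16 hr at 37 °C, then ONE-Glo is added for 30 min before luminescence reading.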
ELG1 genotoxic: qHTS screen for small molecules that induce genotoxicity in human embryonic kidney (HEK293T) cells expressing luciferase-tagged ELG1; HEK293T ELG1-luciferase reporter, luminescence, 16 h; 1.3% of 330,000 active; Potency, µM (top dose mostly 46 µM), usual class: activators; also: nearly all actives have a fitted effect of over 60% in size
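HEK293T cells expressing luciferase-tagged ELG1 were treated with compound or DMSO for 16 hr at 37°C. Luciferase activity was then read after 30 min with ONE-Glo at room temperature; rising signal flags genetic stress.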
MCF10A rerep: A quantitative high throughput screen for small molecules that induce DNA re-replication in MCF 10a normal breast cells | MCF 10A DNA re-replication, Hoechst nuclear intensity, 48 h | Potency, µM (doses to about 46.1 µM), usual class: activators | 2.9% of 350,000 active; also: nearly all actives have a fitted effect of over 50% in size
p53 reactivator: qHTS assay for re-activators of p53 using a Luc reporter. H1299 p53-A138V BP100-luciferase reporter, luminescence, 24 h. Potency, µM (doses to about 92.2 µM), most hits filed as activators. 0.063% of 320,000 active; also: nearly all actives have a fitted effect of over 45% in size
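H1299 (p53-null), stable ts p53-A138V + BP100-Luc; 1000 cells/well, Opti-MEM/10% FBS; cpd 4 pt, 1:5; 24 h, 37 deg C, 5% CO2; detection reagent 10 min RT; luminescence.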
SW480 rerep: A quantitative high throughput screen for small molecules that induce DNA re-replication in SW480 colon adenocarcinoma cells. SW480 DNA re-replication, Hoechst DNA content imaging, 48 h. Potency, µM (top dose mostly 46.1 µM), usual class: activators. 1.8% of 340,000 active; also: nearly all actives have a fitted effect of over 55% in size
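250 cells/well; 23 nL cpd via pin tool; 48 hr, 37 C, 5% CO2; Hoechst 40 min; imager read of total nuclear intensity, ex 405/em 500-530 nm.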
AT treatment: qHTS Assay for Identifying a Potential Treatment of Ataxia-Telangiectasia. 0.19% of 320,000 active. Potency, µM (top dose mostly 57.5 µM), hits mostly activators. F2112 A-T fibroblasts, KAP-1 phosphorylation AlphaLISA; neocarzinostatin DNA damage 30 min before lysis; also: nearly all actives have a fitted effect of over 45% in size
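hTERT-immortalized A-T patient fibroblasts (F2112), 500 cells/well in OPTI-MEM, 1% FBS, got compounds for 60 min, then NCS for 30 min at 37C. Lysates were then assayed for phospho-KAP-1 by AlphaLISA (anti-pKAP1 donor, anti-KAP1 acceptor beads), 6 hr at 25C.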
Each line names hits and unclear results; the compound was inactive in the other large screens. Sampled rows, rich in hits. Any-hit rate of the full collection: about 7.1%. Calls follow the shape of the dose curve; as a rule, active = well fitted curve in the direction sought with a large enough effect; inconclusive = small, poorly fitted or top-dose-only effect, or another doubt; inactive = no such curve, though single readings can be large; an effect the other way counts as inactive or inconclusive.

CCOc1ccc(C(=O)Nc2ccc3c(c2)OCCO3)cc1	ELG1 repair inh inconclusive, ELG1 genotoxic 2.31µM (no result: p53 reactivator)
CO/N=C(/C(=O)N[C@@H]1C(=O)N2C(C(=O)O)=C(C[n+]3ccc(N)n3CCO)CS[C@H]12)c1csc(N)n1	none (no result: ELG1 repair inh, ELG1 genotoxic, p53 reactivator, AT treatment)
Cc1cccn2c(CNC3CCCc4ccccc43)c(C(=O)N3CCCCC3)nc12 (stereo unspecified)	ELG1 repair inh inconclusive
Cn1c2ccccc2c(=O)c2ccc(C#Cc3ccccn3)cc21	ELG1 repair inh inconclusive, MCF10A rerep inconclusive
C#CCOCCOCCOCCNc1nc(N2CCN(C(=O)Cn3cc(CCCCN)nn3)CC2)nc(N2CCN(C(=O)Cn3cc(CCCN=C(N)N)nn3)CC2)n1	none
Cc1ccc(C(=O)Nc2ccc3c(c2)OCO3)cc1Cl	ELG1 repair inh inconclusive, ELG1 genotoxic 4.61µM (no result: MCF10A rerep, SW480 rerep)
O=C1NC(=Nc2ccccc2Cl)S/C1=C\c1cccc([N+](=O)[O-])c1	MCF10A rerep inconclusive (no result: p53 reactivator)
COc1ccc(-c2nc(CN3CCN(C(=O)c4ccco4)CC3)c(C)o2)c(OC)c1C	ELG1 repair inh 11.6µM, MCF10A rerep inconclusive
O=C(N/N=C/c1c(F)cccc1Cl)C(=O)N1CCCCCC1	p53 reactivator inconclusive
Cc1cc(Br)ccc1OCCCCNCCO	none
CC1(C(=O)N/N=C/c2ccc3c(c2)OCO3)CC1(Br)Br (stereo unspecified)	none
CN(C)CCNC(=O)CNC(=S)N(CCCN1CCOCC1)Cc1cccs1	none
C=CCOc1ccc(/C=C/C(=O)OCC(=O)NCc2cccs2)cc1	ELG1 repair inh inconclusive, ELG1 genotoxic inconclusive, MCF10A rerep inconclusive
CCCC(C(=O)Nc1ccncc1)c1ccccc1 (stereo unspecified)	SW480 rerep inconclusive
O=C(N/N=C/c1cccnc1)c1cc(-c2cccs2)nc2ccccc12	ELG1 repair inh inconclusive, MCF10A rerep inconclusive, SW480 rerep inconclusive
O=C(Nc1ccc2c(c1)OCO2)c1ccc(CN2CCOCC2)cc1	ELG1 repair inh inconclusive, ELG1 genotoxic 18.4µM, p53 reactivator inconclusive
C=CCn1c(SCC(N)=O)nc2sc3c(c2c1=O)CCC3	MCF10A rerep inconclusive
CCOC(=O)/C=C/C(=O)OCC(=O)Nc1ccc(C)cc1	MCF10A rerep inconclusive
O=C(Nc1ccc2c(c1)CCC2)c1cc(F)cc(F)c1	ELG1 repair inh inconclusive, ELG1 genotoxic inconclusive, p53 reactivator inconclusive
COC(=O)c1c(C)[nH]c(C(=O)C(C)OC(=O)c2cnc(C)cn2)c1C (stereo unspecified)	none
Nc1nonc1-n1nnc(C(=O)N/N=C/c2cccc(Cl)c2Cl)c1CN1CCCC1	MCF10A rerep inconclusive, SW480 rerep 21µM
COc1cc(C2C=C(C34CC5CC(CC(C5)C3)C4)NC(=S)N2)cc(OC)c1OC (stereo unspecified)	ELG1 repair inh 23µM, SW480 rerep inconclusive
COC(=O)c1ccc(/C=C/C(=O)OCC(=O)NCc2cccs2)cc1	ELG1 repair inh inconclusive
COc1ccc(OC)c(C2C=C(C34CC5CC(CC(C5)C3)C4)NC(=S)N2)c1 (stereo unspecified)	ELG1 repair inh inconclusive, SW480 rerep inconclusive
CN(Cc1ccccc1)c1nc(-c2ccc([N+](=O)[O-])cc2)nc2ccccc12	none
CCOc1ccc2c(c1)OC(c1ccc(OC)cc1)(C(F)(F)F)NC2=O (stereo unspecified)	ELG1 repair inh inconclusive, ELG1 genotoxic inconclusive, MCF10A rerep 2.3µM, p53 reactivator inconclusive, SW480 rerep 5.2µM
CCCCCCCn1c(NC(=O)CC)nc2ccccc21	ELG1 repair inh inconclusive, MCF10A rerep 6.51µM
COc1ccc(NC(=O)C(=O)N/N=C\c2ccc(CNC(=O)C(=O)Nc3ccc(C)c(C)c3)o2)c(OC)c1	MCF10A rerep inconclusive, SW480 rerep 2.91µM (no result: p53 reactivator)
COc1cccc(/C=N/NC(=O)CN(CCc2ccccc2)S(=O)(=O)c2ccc(NC(C)=O)cc2)c1	ELG1 repair inh 23µM, SW480 rerep inconclusive
CCC(=O)NC(c1cccc([N+](=O)[O-])c1)c1c(O)ccc2ccccc12 (stereo unspecified)	none
COc1cc(N2N=C(c3ccccc3)CC2c2ccccc2)c(C=O)cc1C=O (stereo unspecified)	MCF10A rerep inconclusive (no result: p53 reactivator)
CCOC(=O)C1=C(C)c2ccccc2N(S(=O)(=O)C(F)(F)F)C1C(=O)OCC (stereo unspecified)	none
